IEC-6 tox = counter-screen for KLF5 inhibitors: cytotoxicity in IEC-6 cells; inhibition, % at 5 µM; IEC-6 cytotoxicity, luminescence viability; hit rate 0.78% among 290,000; AID 1825; in the data active = inhibition above about 22%
aSyn 5UTR inh = 5' untranslated region of α-synuclein, MLPCN primary screen | alpha-synuclein 5'UTR reporter, inhibitor activity | inhibition, % (tested at 7.5 µM) | hit rate 0.82% among 300,000 | AID 1813; in the data active = inhibition above about 60%;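 also: H4 neuroglioblastoma cells stably carrying SNCA 5'UTR luciferase fusion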
APP transl inh = APP translation inhibition. SH-SY5Y APP 5'UTR-luciferase reporter, luminescence. hit rate 0.82% among 190,000. AID 1285. inhibition, % at 2 µM;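 active = inhibition above a set limit, derived from the sample mean plus 3 SD, cut at about 45% in these data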
BaF3 tox = reduces parental Ba/F3 cell viability, JAK2V617F counter-screen | hit rate 1.1% among 220,000 | CellTiter-Glo ATP luminescence | inhibition, % at 5.6 µM | AID 1486;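 active = inhibition above a per-campaign cutoff, the mean inhibition of all tested compounds plus 3 SD, cut at about 27% in these data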
Ba/F3 V617F tox = loss of viability in JAK2V617F-driven Ba/F3 cells; hit rate 1.1% among 220,000; inhibition, % at 5.6 µM; Ba/F3 EpoR-JAK2V617F viability, ATP luminescence;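 active = inhibition above the campaign mean plus 3 SD over all tested compounds, cut at about 24% in these data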;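 also: cytokine-independent growth of Ba/F3 cells driven by EpoR plus mutant JAK2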
KLF5 inh = suppresses KLF5 promoter-driven expression | DLD-1 KLF5 promoter-luciferase reporter, luminescence | inhibition, % at 5 µM | hit rate 0.23% among 290,000;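 active = inhibition above a per-plate limit of that plate's mean compound inhibition plus 3 SD, cut at about 60% in these data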;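 also: higher means less KLF5 promoter-driven luciferase light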
A number is an active result; . = inactive; / = not tested or not shown. Shown are actives, neighbours in structure and some others; about 2.2% of the full set was active somewhere.

SMILES	IEC-6 tox	aSyn 5UTR inh	APP transl inh	BaF3 tox	Ba/F3 V617F tox	KLF5 inh
N=c1ccn(Cc2ccc(Cl)cc2Cl)cc1	.	.	.	70.6	89.8	.
O=C(N/N=C/c1ccccc1O)C1CC(=O)N(c2ccc(Cl)cc2)C1 (centres undefined)	.	83.3	/	/	/	.
Clc1ccc(-c2cn3nc4c(nc3n2)CCCC4)cc1	.	88.2	.	.	.	.
O=C(O)Cc1c(C(=O)O)nnn1-c1ccc(Cl)cc1Cl	.	.	50	.	.	.
COc1ccc(N=CC2=C(O)c3ccccc3C2=O)c(OC)c1	.	63	.	.	.	.
Cc1ccc(Nc2nc(N)nc(CN3CCCCCC3)n2)c(C)c1	.	.	.	.	.	.
C#CC[N+](CC)(CC)CC#Cc1cccc(Cl)c1	.	.	.	66.3	73.4	.
COc1ccccc1C(CCNCc1ccc(N(C)C)cc1)c1ccc(OC(C)C)cc1 (centres undefined)	.	135.3	/	/	/	.
N#CC(C#N)=C1C=CC=CN1/C(=C\c1ccco1)C(=O)c1ccc(-c2ccccc2)cc1	.	/	92	.	.	.
O=C(Nc1ccccn1)c1csc2c1CCCC2	.	.	.	.	.	.
Cc1ccc(Oc2ccc(S(=O)(=O)N3CCOCC3)cc2C(N)=O)c(-n2nc3ccccc3n2)c1	.	.	45.6	.	.	.
NC1=NC2(CCCC2)N=C(Nc2ccccc2)N1	.	.	/	.	.	.
CN(C)S(=O)(=O)N(CC(=O)Nc1ccc2ccccc2c1)c1ccccc1	.	.	.	.	.	.
CC(C)NC(=O)c1ccc(N(Cc2ccc(Cl)cc2)S(C)(=O)=O)cc1	.	.	/	/	/	.
Cc1ccc(CNc2nc3ccccc3s2)s1	.	78	.	.	.	.
CCOc1ccc(OCCn2c(=S)[nH]c3c(N)ncnc32)cc1	.	.	.	.	.	.
CCOc1ccc(N2CC(C(=O)NC3CCCC3)CC2=O)cc1 (centres undefined)	.	.	/	/	/	.
COc1ccc(C2c3ccc4ccccc4c3Oc3ncn(CCN4CCOCC4)c(=N)c32)cc1 (centres undefined)	.	.	.	.	.	.
CCOc1ccc(CCNC(=O)Cn2cccc2C(=O)c2ccccc2)cc1OCC	.	.	.	.	.	.
CC(=O)c1ccc(C(=O)N2CCc3c([nH]c4ccccc34)C2c2cccc(C)n2)s1 (centres undefined)	.	.	/	.	.	.
O=S1(=O)N=C(N/N=C/c2cccs2)c2ccccc21	.	.	/	/	/	.
Cc1ccc(-c2nc3cc(C)ccc3o2)cc1	.	73	.	.	.	.
O=C(Nc1ccc(Nc2ccccc2)cc1)C(Cl)(Cl)Cl	.	.	.	50	.	.
CC(=O)c1ccc(NC(=O)[C@@H]2CCCN2C(=O)OC(C)(C)C)cc1	.	.	/	/	/	.
Clc1ccc(-c2c[n+]3c(n2-c2ccccc2)SCC3)cc1	.	.	.	88.1	66.8	.
SMILES	IEC-6 tox	aSyn 5UTR inh	APP transl inh	BaF3 tox	Ba/F3 V617F tox	KLF5 inh
COc1cc(/C=C2\SC(=S)N(Nc3ccccc3)C2=O)ccc1O	.	.	.	.	.	.
Oc1ccc(N=Nc2c(O)ccc3ccccc23)cc1	.	.	.	42	.	.
O=C(NNC(=S)NC(=O)c1cccnc1)c1ccc(F)cc1	.	.	/	.	.	.
S=C(Nc1ccc(Cl)cc1)N1CCN(Cc2ccccc2)CC1	.	.	.	49	28	.
CCN1/C(=C/C(C)=C/c2sc3ccccc3[n+]2CC)Sc2ccccc21	.	99.7	66.9	74.6	100.4	.
CCCCn1c(N)c(N(CC)C(=O)c2cc(S(=O)(=O)N3CCCCCC3)ccc2OC)c(=O)[nH]c1=O	/	.	/	/	/	/
OC(COC(c1ccccc1)c1ccccc1)CN1CCOCC1 (centres undefined)	.	.	.	81	.	.
CCOC(=O)c1c(C)[nH]c(-c2csc(N)n2)c1C	.	/	73	.	.	.
OCCCNc1cc(-c2ccnc(Nc3cccc(Cl)c3)n2)ccn1	/	109.7	/	/	/	/
CCN(CC)CCCNc1nc(N)c([N+](=O)[O-])c(N2CCCCCC2)n1	.	.	/	/	/	.
COc1ccc(C2=NN(C(=O)CCC(=O)O)C(c3ccc(F)cc3)C2)cc1 (centres undefined)	.	.	/	/	/	.
O=C(NC1CCCCCC1)C1CC(=O)N(c2ccc(Cl)cc2)C1 (centres undefined)	.	.	/	/	/	.
Cc1nc2ncccn2c1-c1csc(Nc2ccc(N(C)C)cc2)n1	22	70	94	81	79	.
CCOC(=O)N1CCN(c2c(NCc3ccc(Cl)cc3)c(=O)c2=O)CC1	.	.	.	69	35	.
Cc1ccc(OCCSc2nc3ccccc3n2CC(=O)O)c(C(C)C)c1	.	.	/	/	/	.
